The source made the active and inactive calls. The calls were made as follows: active = hit-call score of the fitted dose curve at least 0.9, where 1 is the maximum; inactive = score below 0.9.

The nature of assay [1]: ATG_CRE_CIS: Attagene CIS-FACTORIAL HepG2 Assay for human cAMP Responsive Element (CRE) binding protein 3 (AID 2282926). Conditions: HepG2 CRE cis-reporter, Attagene multiplexed mRNA; actives raise or lower the signal. A digest of the protocol: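 Multiplexed transcription-unit reporters transfected into HepG2; 24 h dosing; RT-PCR/capillary electrophoresis fluorescence read-out; bidirectional fit vs DMSO.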

Assay [2] addresses CCAAT/enhancer-binding protein beta (Homo sapiens) (UniProt P17676). The assay is described as follows: ATG_C_EBP_CIS: Attagene CIS-FACTORIAL HepG2 Assay for human CCAAT/Enhancer Binding Protein (C/EBP) beta (AID 2282927). Conditions: HepG2 Attagene cis-factorial transcription factor reporter; actives raise or lower the signal. The essentials: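 Endogenous C/EBPb-driven reporter transcripts measured in transfected human HepG2 cells at 24 h via RT-PCR and capillary electrophoresis of labelled fragments. Activity fitted in both directions relative to DMSO baseline.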

Assay [3] in a line: ATG_CMV_CIS: Attagene CIS-FACTORIAL HepG2 Assay for human CMV (Internal Marker) (AID 2282928).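 Also: endpoint acts as a background internal control marker rather than a target.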 Conditions: HepG2 CMV promoter reporter, transcription factor profiling; actives raise or lower the signal. A digest of the protocol:
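Cell system: HepG2, transiently transfected multiple reporter units under cis promoters. Exposure: 24 h. Detection: RT-PCR, FAM labeling, HpaI digestion, capillary electrophoresis. Analysis: bidirectional, DMSO baseline.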

A short description of assay [4]: ATG_DR4_LXR_CIS: Attagene CIS-FACTORIAL HepG2 Assay for human Liver X Receptor (LXR), DR4 submotif (AID 2282929). Conditions: HepG2 Attagene DR4 cis-reporter, mRNA transcription; actives raise or lower the signal. A digest of the protocol: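 Measures endogenous transcription factor activity via a DR4-driven reporter transcript in human HepG2 cells. Compounds incubated 24 h; mRNA quantified by RT-PCR and capillary electrophoresis, analysed as gain or loss of signal versus DMSO.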

A short description of assay [5]: ATG_AP_1_CIS: Attagene CIS-FACTORIAL HepG2 Assay for human Activator Protein 1 (AP-1) (AID 2282931). Conditions: HepG2 Attagene cis-factorial AP-1 reporter mRNA; actives raise or lower the signal. The essentials:
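Bidirectional concentration-response fitting against DMSO controls. Underlying signal: reporter mRNA from cis-promoter constructs in transiently transfected HepG2, measured after 24 h by RT-PCR and capillary electrophoresis.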

Assay [6] is described as follows: ATG_BRE_CIS: Attagene CIS-FACTORIAL HepG2 Assay for human Bone Morphogenetic Protein (BMP) Response Element (BRE) (AID 2282933). Conditions: HepG2 BMP response element reporter, Attagene transcription factor profiling; actives raise or lower the signal. The essentials: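 Read-out: reporter mRNA induction quantified by RT-PCR and capillary electrophoresis after 24 h chemical exposure of transfected HepG2 cells. Endogenous factor activity on the BMP response element; gain or loss fitted against DMSO baseline.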

Assay [7] in a line: ATG_E_Box_CIS: Attagene CIS-FACTORIAL HepG2 Assay for human Enhancer Box (E-box) (AID 2282936). Conditions: HepG2 E-box cis-reporter transcription, actives raise or lower the signal. A digest of the protocol: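 Cells: HepG2 (human liver), transient MRTU transfection. Exposure 24 h. RNA → oligo(dT) RT → PCR → 6-FAM label → HpaI → CE. Activity fitted both directions relative to DMSO.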

The nature of assay [8]: ATG_M_19_CIS: Attagene CIS-FACTORIAL HepG2 Assay for M19 Transcription Factor (Internal Marker) (AID 2282939). Conditions: HepG2 Attagene CIS-FACTORIAL M19 internal marker reporter; actives raise or lower the signal. A digest of the protocol:
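Readout: fluorescent reporter-transcript fragments by capillary electrophoresis after RT-PCR. Human HepG2 liver cells carried transfected MRTU constructs reporting endogenous transcription-factor activity; exposure 24 h. Gain or loss of signal fitted relative to DMSO.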

A short description of assay [9]: ATG_GATA_CIS: Attagene CIS-FACTORIAL HepG2 Assay for human GATA Binding Protein (AID 2282944). Conditions: HepG2 GATA cis-element reporter, Attagene multiplex mRNA; actives raise or lower the signal. A digest of the protocol:
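Read-out: fluorescent reporter mRNA fragments resolved by capillary electrophoresis after RT-PCR. Human liver HepG2 cells carried transiently transfected cis-regulated reporter constructs; chemicals incubated 24 h; gain or loss of signal fitted relative to DMSO.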

Assay [10] can be described thus: ATG_ISRE_CIS: Attagene CIS-FACTORIAL HepG2 Assay for human Interferon Regulatory Factor 1 (IRF1) binding to an Interferon-Stimulated Response Element (ISRE) (AID 2282948). Conditions: HepG2 ISRE cis-reporter (Attagene), mRNA transcription readout; actives raise or lower the signal. The essentials:
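Quantitation relies on labelled RT-PCR fragments separated by capillary electrophoresis. Human HepG2 cells bearing cis-promoter reporter constructs were treated 24 h; DMSO served as baseline for bidirectional fitting.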

The nature of assay [11]: ATG_M_32_CIS: Attagene CIS-FACTORIAL HepG2 Assay for M32 Transcription Factor (Internal Marker) (AID 2282949).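 Also: background control marker of the multiplexed CIS panel rather than a real target.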 Conditions: HepG2 Attagene cis-factorial M32 reporter, mRNA; actives raise or lower the signal. A digest of the protocol: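 Fluorescent capillary electrophoresis peaks of HpaI-digested, FAM-labelled RT-PCR reporter products give the signal. Source: transiently transfected human liver HepG2 cells, 24 h after chemical dosing; bidirectional fitting against DMSO.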

The nature of assay [12]: ATG_M_06_CIS: Attagene CIS-FACTORIAL HepG2 Assay for M06 Transcription Factor (Internal Marker) (AID 2282950). Conditions: HepG2 Attagene CIS-FACTORIAL M06 internal marker reporter; actives raise or lower the signal. A digest of the protocol: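 Terse: HepG2, transient MRTU transfection (FuGene 6), 24 h dosing; total RNA, oligo(dT) RT, PCR, FAM label, HpaI cut, capillary electrophoresis; bidirectional fit vs DMSO baseline; background-control endpoint.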

The nature of assay [13]: ATG_MRE_CIS: Attagene CIS-FACTORIAL HepG2 Assay for human Metal Responsive Element (MRE) (AID 2282954). Conditions: HepG2 MRE cis-reporter transcription, Attagene multiplex; actives raise or lower the signal. The essentials: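 Transient MRTU transfection of HepG2 (FuGene 6); 24 h dosing; total RNA → oligo(dT) RT, PCR, 6-FAM primer extension, HpaI cut, CE. Bidirectional fit vs DMSO.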

Assay [14] concerns the target Paired box protein Pax-6 (Homo sapiens) (UniProt P26367). As to the kind of experiment: ATG_Pax6_CIS: Attagene CIS-FACTORIAL HepG2 Assay for human Paired Box 6 (PAX6) (AID 2282956). Conditions: HepG2 CIS-FACTORIAL PAX6 reporter transcription, RNA readout; actives raise or lower the signal. A digest of the protocol:
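After twenty-four hours of chemical exposure, transfected HepG2 cells are harvested for RNA. Cis-promoter reporter transcripts are amplified, fluorescently labelled and sized by capillary electrophoresis, with gain and loss of signal scored against DMSO.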

Assay [15] can be described thus: ATG_PXRE_CIS: Attagene CIS-FACTORIAL HepG2 Assay for human Pregnane X Receptor Element (PXRE) (AID 2282957). Conditions: HepG2 Attagene CIS-FACTORIAL PXRE reporter, mRNA; actives raise or lower the signal. The essentials:
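Cells: HepG2, transiently transfected reporter units under cis promoter control. Exposure: 24 h. Detection: reporter mRNA via RT-PCR/CE fluorescence; bidirectional fitting, DMSO-referenced.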

Assay [16] in a line: ATG_Sox_CIS: Attagene CIS-FACTORIAL HepG2 Assay for human SRY-box transcription factor (SOX) (AID 2282960). Conditions: HepG2 Attagene cis-factorial SOX reporter, mRNA; actives raise or lower the signal. A digest of the protocol: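 After 24 h of chemical treatment, transfected HepG2 reporter cells are lysed for total RNA. Transcript levels come from RT-PCR with labelled primer extension and capillary electrophoresis, analysed bidirectionally versus DMSO.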

The target in assay [17] is Transcription factor Sp1 (Homo sapiens) (UniProt P08047). The assay is described as follows: ATG_Sp1_CIS: Attagene CIS-FACTORIAL HepG2 Assay for human Specificity Protein 1 (Sp1) (AID 2282961). Conditions: HepG2 Sp1 cis-reporter transcription, actives raise or lower the signal. A digest of the protocol:
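Sp1-driven reporter mRNA, read as capillary electrophoresis fluorescence after RT-PCR, in transiently transfected HepG2 cells dosed for 24 h; signal change in either direction relative to DMSO.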

Assay [18] can be described thus: ATG_TA_CIS: Attagene CIS-FACTORIAL HepG2 Assay for human TA Basal Promoter (AID 2282964). Conditions: HepG2 Attagene CIS-factorial TA basal promoter reporter; actives raise or lower the signal. The essentials: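 Transfected HepG2, 24 h compound exposure; RNA → RT-PCR → FAM primer extension → HpaI cut → CE fluorescence. Gain/loss-of-signal fitted against DMSO negative control. Background-control readout.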

Assay [19] in a line: ATG_TCF_b_cat_CIS: Attagene CIS-FACTORIAL HepG2 Assay for human T-Cell-Factor with beta-catenin (TCF/b-cat) (AID 2282965). Conditions: HepG2 TCF/beta-catenin cis-reporter transcription, actives raise or lower the signal. A digest of the protocol:
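Endogenous TCF/LEF activity read as reporter transcript level via RT-PCR and capillary electrophoresis fluorescence in transfected HepG2, 24 h exposure; gain or loss of signal fitted against DMSO controls.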

A short description of assay [20]: ATG_TAL_CIS: Attagene CIS-FACTORIAL HepG2 Assay for human TAL Basal Promoter (AID 2282966).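 Also: background control endpoint measuring basal TAL promoter reporter mRNA not a specific factor.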 Conditions: HepG2 Attagene cis-factorial TAL promoter reporter; actives raise or lower the signal. A digest of the protocol:
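RT-PCR plus capillary electrophoresis quantifies reporter mRNA induction in transiently transfected HepG2 cells after 24 h chemical treatment. DMSO serves as negative control and baseline for bidirectional fitting.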

Sequence of CCAAT/enhancer-binding protein beta (Homo sapiens) (P17676 whole entry, looked up, the tested form may be a part): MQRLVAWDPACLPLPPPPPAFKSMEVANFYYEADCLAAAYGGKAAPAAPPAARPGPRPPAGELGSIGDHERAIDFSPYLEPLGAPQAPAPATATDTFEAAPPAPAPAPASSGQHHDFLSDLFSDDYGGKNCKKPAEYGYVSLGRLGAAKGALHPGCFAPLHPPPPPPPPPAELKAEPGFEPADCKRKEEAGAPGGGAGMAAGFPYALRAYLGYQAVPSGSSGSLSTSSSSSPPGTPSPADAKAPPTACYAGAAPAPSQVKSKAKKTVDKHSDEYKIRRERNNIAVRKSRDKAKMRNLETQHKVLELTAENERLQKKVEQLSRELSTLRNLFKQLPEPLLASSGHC
Sequence of Paired box protein Pax-6 (Homo sapiens) (P26367 whole entry, looked up): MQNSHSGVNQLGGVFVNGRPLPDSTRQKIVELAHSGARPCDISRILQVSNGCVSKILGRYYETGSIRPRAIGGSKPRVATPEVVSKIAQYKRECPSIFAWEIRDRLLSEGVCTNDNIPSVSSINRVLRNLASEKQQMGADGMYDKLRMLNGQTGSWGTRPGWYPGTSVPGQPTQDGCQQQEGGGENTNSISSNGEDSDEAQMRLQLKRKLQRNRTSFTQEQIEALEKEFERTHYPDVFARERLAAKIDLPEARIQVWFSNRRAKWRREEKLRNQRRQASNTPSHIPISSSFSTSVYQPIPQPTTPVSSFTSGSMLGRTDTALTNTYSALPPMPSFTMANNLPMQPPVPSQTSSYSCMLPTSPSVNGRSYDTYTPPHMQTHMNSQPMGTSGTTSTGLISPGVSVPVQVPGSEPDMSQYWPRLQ
Sequence of Transcription factor Sp1 (Homo sapiens) (P08047 whole entry, looked up): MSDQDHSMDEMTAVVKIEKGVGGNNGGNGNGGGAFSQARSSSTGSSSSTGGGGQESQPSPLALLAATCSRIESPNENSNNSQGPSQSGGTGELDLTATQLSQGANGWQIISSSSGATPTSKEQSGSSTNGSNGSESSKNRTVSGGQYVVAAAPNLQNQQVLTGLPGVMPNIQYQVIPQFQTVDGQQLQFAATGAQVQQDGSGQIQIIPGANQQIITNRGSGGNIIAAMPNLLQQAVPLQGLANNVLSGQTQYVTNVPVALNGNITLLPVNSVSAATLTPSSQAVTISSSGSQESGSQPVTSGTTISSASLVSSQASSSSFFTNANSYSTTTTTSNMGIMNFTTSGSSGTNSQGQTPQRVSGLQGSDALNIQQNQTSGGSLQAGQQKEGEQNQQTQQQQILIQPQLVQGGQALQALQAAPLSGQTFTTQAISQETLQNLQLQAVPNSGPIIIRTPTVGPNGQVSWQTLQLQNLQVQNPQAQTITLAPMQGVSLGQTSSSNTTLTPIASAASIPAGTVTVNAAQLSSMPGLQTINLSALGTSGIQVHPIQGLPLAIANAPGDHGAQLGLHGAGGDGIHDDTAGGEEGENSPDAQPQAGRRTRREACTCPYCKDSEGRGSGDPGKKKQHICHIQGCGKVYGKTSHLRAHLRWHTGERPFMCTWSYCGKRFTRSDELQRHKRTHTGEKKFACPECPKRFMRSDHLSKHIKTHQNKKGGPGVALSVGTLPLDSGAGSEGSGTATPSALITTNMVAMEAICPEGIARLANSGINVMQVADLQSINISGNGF

For the compound `CC(C)n1c(/C=C/[C@@H](O)C[C@@H](O)CC(=O)O)c(-c2ccc(F)cc2)c2ccccc21`, the outcome in assay [1], in assay [2], in assay [3], in assay [4], in assay [5] and in [6] was inactive. In addition, the result in [7], in assay [8], in assay [9], in assay [10], in [11] and in assay [12] was inactive. Further, the compound was classed as inactive in assay [13], in [14], in [16], in [17], in assay [18] and in [19]. Besides, the result in assay [20] was inactive. The concentration at half-maximal activity (AC50) (in general, the concentration at which the activity in the assay is half-maximal) in assay [15] is 3.98 µM (active).
For the compound `Cc1cc(C)c(S(=O)(=O)O)cc1N=Nc1cc(S(=O)(=O)O)c2ccccc2c1O`, the compound was called inactive in assay [1], in [2], in assay [3], in assay [4], in assay [5] and in assay [6]. Besides, the outcome in assay [7], in [8], in [9], in [10], in [11] and in assay [12] was inactive. Moreover, the result in [13], in [14], in [15], in assay [16], in assay [17] and in assay [18] was inactive. Further, the compound was classed as inactive in [19] and in [20].
In the case of `CCOC(=O)CC(=O)OCC`, the compound was classed as inactive in assay [1], in [2], in assay [3], in assay [4], in assay [5] and in [6]. The result in assay [7], in [8], in assay [9], in assay [10], in assay [11] and in assay [12] was inactive. For the same compound, the outcome in assay [13], in [14], in assay [15], in assay [16], in [17] and in [18] was inactive. Moreover, the call in assay [19] and in assay [20] was inactive.
On to `COC(=O)c1ccccc1`, for which the outcome in assay [1], in assay [2], in assay [3], in assay [4], in assay [5] and in assay [6] was inactive. The outcome in [7], in [8], in assay [9], in assay [10], in assay [11] and in assay [12] was inactive. Moreover, the outcome in assay [13], in assay [14], in assay [15], in assay [16], in [17] and in assay [18] was inactive. Further, the outcome in [19] and in [20] was inactive.
Turning to `Cc1cccnc1`, the result in assay [1], in [3], in assay [4], in [7], in assay [8] and in [9] was inactive. Also, the compound was called inactive in assay [11], in assay [12], in [13], in assay [14], in assay [15] and in assay [16]. The call in assay [17], in assay [18], in assay [19] and in assay [20] was inactive. For the same compound, the AC50 in assay [2] is 100 µM (active); in assay [5], 58 µM (active); in assay [6], 167 µM (active); in assay [10], 164 µM (active).
Consider `C[C@H]1C[C@H]2[C@@H]3CCC4=CC(=O)C=C[C@]4(C)[C@@]3(F)[C@@H](O)C[C@]2(C)[C@@]1(O)C(=O)CO`, for which the call in [1], in [2], in assay [3], in assay [5], in [7] and in assay [8] was inactive. Also, the outcome in assay [9], in assay [10], in assay [11], in assay [12], in assay [16] and in assay [17] was inactive. Moreover, the call in assay [20] was inactive. Besides, the AC50 in assay [4] is 166 µM (active); in assay [6], 73.3 µM (active); in assay [13] it was 80.1 µM (active); in assay [14], 69 µM (active); in assay [15] it was 9.62 µM (active); in assay [18] it was 100 µM (active). Besides, the AC50 in [19] was 150 µM (active).
In the case of `F[B-](F)(F)F`, the call in assay [1], in [2], in assay [3], in assay [4], in assay [5] and in [6] was inactive. Further, the result in [7], in assay [8], in [9], in assay [10], in assay [11] and in assay [12] was inactive. Besides, the compound was called inactive in [13], in assay [14], in assay [15], in [16], in assay [17] and in [18]. Further, the compound was classed as inactive in [19] and in assay [20].

(Values after PubChem BioAssay (EPA / NIEHS).)
